Test [1] deals with Lysosomal acid glucosylceramidase (Homo sapiens) (UniProt P04062). The test is described as follows: Glucocerebrosidase-p2 (AID 348; in the data active means potency below about 10 µM; further: potency means the concentration at half of the fitted maximal effect). The note with it: purified GBA, blue fluorogenic substrate, 40 min. The gist of the method: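 Compounds titrated from 0.6 nM upwards against 0.2 nM enzyme in pH 5.9 citric acid/KH2PO4, taurocholate, tween-20; blue fluorogenic substrate 80 uM, 40 min room temperature, stopped and read Ex 365/Em 440 for AC50.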
Sequence of Lysosomal acid glucosylceramidase (Homo sapiens) (P04062 whole entry, looked up): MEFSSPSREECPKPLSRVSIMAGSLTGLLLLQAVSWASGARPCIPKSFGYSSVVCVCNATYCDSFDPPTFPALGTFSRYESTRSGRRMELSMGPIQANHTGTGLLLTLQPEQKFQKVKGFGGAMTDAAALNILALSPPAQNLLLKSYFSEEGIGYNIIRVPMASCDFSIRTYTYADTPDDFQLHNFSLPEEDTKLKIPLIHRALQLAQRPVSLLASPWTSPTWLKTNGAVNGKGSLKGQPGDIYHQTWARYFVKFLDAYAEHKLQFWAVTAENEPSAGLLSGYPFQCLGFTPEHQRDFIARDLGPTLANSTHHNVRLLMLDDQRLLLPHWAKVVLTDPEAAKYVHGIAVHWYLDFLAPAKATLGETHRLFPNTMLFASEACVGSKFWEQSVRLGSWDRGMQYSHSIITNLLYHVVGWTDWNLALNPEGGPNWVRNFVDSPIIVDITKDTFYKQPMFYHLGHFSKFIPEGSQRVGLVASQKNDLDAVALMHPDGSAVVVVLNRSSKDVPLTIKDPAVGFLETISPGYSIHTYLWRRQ

Test [2] is described as follows: AP1 Signaling Pathway (AID 357). Further: on the % scale 0 is the no-effect control and ±100 the full control effect. To be noted: ME-180 AP-1-bla reporter, EGF-induced, beta-lactamase ratio, 5 h; at 7.69 µM (top of the series) unless noted. Summed up: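 Read-out was the 460nm/530nm emission ratio (excitation 405nm) after CCF4 loading for 2.5 hours at room temperature. Cells carried an AP-1-driven beta-lactamase reporter, were stimulated with EC50 EGF plus compound for 5 hours, and AC50 values came from titrations.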

In test [3] the target is Cytochrome P450 1A2 (Homo sapiens) (UniProt P05177). The test is described as follows: p450-cyp1a2 (AID 410; calls by dose curve; further: potency means the concentration at half of the fitted maximal effect;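 on activity change, negative = inhibition: -100% = full effect of reference inhibitor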). To be noted: recombinant CYP1A2, luciferin-ME demethylation, luminescence; series mostly up to 11.4 µM. Summed up:
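20nM CYP1A2 with 100uM Luciferin-ME (at Km) in 100mM KPO4; compound preincubated 10 min, NADPH regeneration added, 60 min at room temperature. Luciferin quantified by luminescence after detection reagent; normalized to 57 uM furafylline.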

Test [4] can be described thus: NFAT Signaling Pathway (AID 444).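 Further: carbachol stimulus at about its EC50 of 1 µM final; on the % scale 0 is the no-effect control and ±100 the full control effect.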 To be noted: Jurkat NFAT-bla M1, carbachol, beta-lactamase ratio, 5 h; at 7.69 µM (top of the series) unless noted. Summed up:
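Read-out: CCF4 FRET ratio (460 nm/530 nm) after 1 h RT dye loading, used for %activity and AC50 from titration series. Cells: Jurkat NFAT-β-lactamase/M1 line, treated with compound plus 1 uM carbachol for 5 h, 37 °C.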

Test [5] can be described thus: Stat Signaling Pathway (AID 446).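 Further: ME-180 cervical cancer cells given 40 pM IL-6 alongside compound; SIE-controlled beta-lactamase reporter measured as 460/530 nm FRET emission ratio; on the % scale 0 is the no-effect control and ±100 the full control effect.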 To be noted: ME-180 SIE beta-lactamase reporter, IL-6 stimulated, 5 h; at 7.69 µM (top of the series) unless noted. The gist of the method: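 ME-180 SIE-bla cells; overnight plating; cpd + IL-6 40 pM, 5 h, 37 C; LiveBLAzer 2.5 h RT; 460/530 nm emission ratio. Normalized to 300 pM IL-6 and 125 nM JAK inhibitor controls.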
In test [6] the target is Glucocorticoid receptor (Homo sapiens) (UniProt P04150). The experiment in a line: GR-GFP Redistribution (AID 450;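 active means compounds whose dose series gives a full or clear partial fitted curve of increased nuclear translocation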; further: potency means the concentration at half of the fitted maximal effect). The note with it: U2OS GR-GFP nuclear translocation, laser cytometry, 2 h.
Sequence of Glucocorticoid receptor (Homo sapiens) (P04150 whole entry, looked up, the tested form may be a part): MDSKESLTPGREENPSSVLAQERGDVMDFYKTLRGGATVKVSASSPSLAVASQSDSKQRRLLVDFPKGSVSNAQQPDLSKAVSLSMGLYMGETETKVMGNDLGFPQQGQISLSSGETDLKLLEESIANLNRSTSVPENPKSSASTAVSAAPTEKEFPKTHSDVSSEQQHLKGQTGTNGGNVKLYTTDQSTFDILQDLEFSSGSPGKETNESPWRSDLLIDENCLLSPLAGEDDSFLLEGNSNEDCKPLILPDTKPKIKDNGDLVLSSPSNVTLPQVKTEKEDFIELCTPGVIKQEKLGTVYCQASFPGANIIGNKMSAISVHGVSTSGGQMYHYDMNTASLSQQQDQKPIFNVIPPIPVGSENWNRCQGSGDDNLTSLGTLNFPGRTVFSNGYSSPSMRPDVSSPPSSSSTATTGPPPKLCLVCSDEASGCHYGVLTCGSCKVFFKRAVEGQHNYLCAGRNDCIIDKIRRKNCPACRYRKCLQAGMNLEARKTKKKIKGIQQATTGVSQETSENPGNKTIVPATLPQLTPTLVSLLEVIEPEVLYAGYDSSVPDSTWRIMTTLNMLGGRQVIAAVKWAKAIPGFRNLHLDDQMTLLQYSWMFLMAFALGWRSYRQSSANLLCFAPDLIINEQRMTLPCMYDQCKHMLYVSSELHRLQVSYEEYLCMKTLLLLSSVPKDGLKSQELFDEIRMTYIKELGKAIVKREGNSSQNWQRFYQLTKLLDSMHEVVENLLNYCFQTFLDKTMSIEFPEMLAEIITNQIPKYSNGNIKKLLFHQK
Test [7] shares this target. The test is described as follows: GR-EFC Redistribution (AID 451; calls by dose curve; further: potency means the concentration at half of the fitted maximal effect). To be noted: CHO-K1 GR-EFC translocation, beta-gal luminescence, 2 h. The gist of the method: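 Translocation of GR-ED fusion to nuclear EA restores b-gal, read by luminescence after 1 h room-temperature detection. Engineered CHO-K1 biosensor cells, 1,000/well, exposed 2 h at 37 C to titrations up to 46 uM final.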

Test [8] deals with Mitogen-activated protein kinase 10 (Mus musculus) (UniProt Q61831). The experiment in a line: JNK3 AlphaScreen Assay (AID 530).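 Further: kinase came from lysate of stimulated human HepG2 cells; signal reports phosphorylation of biotinylated GST-cJun 1-79 at Ser73 with 10 µM ATP; on the % scale 0 is the no-effect control and ±100 the full control effect.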 To be noted: JNK3 lysate, c-Jun phosphorylation; series mostly up to 11.4 µM. The gist of the method:
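Compound titrations were preincubated 15 minutes at room temperature with substrate, antibody and pre-activated JNK3-containing HepG2 lysate. Reactions were started with 10 uM ATP and stopped with EDTA-containing bead buffer for AlphaScreen detection.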

The target in test [9] is 3',5'-cyclic-AMP phosphodiesterase 4B (Homo sapiens) (UniProt Q07343). The test is described as follows: qHTS Assay for Inhibitors of PDE-IV (AID 607; active means well fitted activation curve with a large enough effect in the main read-out, with a control signal flat, not every such curve was filed as active; further: % of control where 0% means no effect). The note with it: HEK293 ACTOne CNG channel cells, membrane potential fluorescence; series mostly up to 22.9 µM. The gist of the method:
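ACTOne HEK293 cells carry a modified cAMP-gated CNG channel and express endogenous PDE4; plated 1000 cells/well, compounds up to 22.9 uM final. Membrane-potential dye fluorescence (ex 535/em 590) was read; parental cells received 10 uM forskolin + 100 uM RO 20-1724.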
For orientation: Quantitative high-throughput screening tests each substance at several concentrations.

Molecules are shown by their SMILES. A number with no mark means an inactive call. Records with an inconclusive call do not appear. Calls of active or inactive are those of the source. Unless noted, the call rests on the fitted dose curve; in most records, active means well fitted curve in either direction with a large enough effect (not every such curve was filed as active); inconclusive means small, poorly fitted or top-dose-only effect, or another doubt; inactive means flat fitted curve, though single readings scatter. Some results are limits rather than exact numbers.

Sequence of Cytochrome P450 1A2 (Homo sapiens) (P05177 whole entry, looked up): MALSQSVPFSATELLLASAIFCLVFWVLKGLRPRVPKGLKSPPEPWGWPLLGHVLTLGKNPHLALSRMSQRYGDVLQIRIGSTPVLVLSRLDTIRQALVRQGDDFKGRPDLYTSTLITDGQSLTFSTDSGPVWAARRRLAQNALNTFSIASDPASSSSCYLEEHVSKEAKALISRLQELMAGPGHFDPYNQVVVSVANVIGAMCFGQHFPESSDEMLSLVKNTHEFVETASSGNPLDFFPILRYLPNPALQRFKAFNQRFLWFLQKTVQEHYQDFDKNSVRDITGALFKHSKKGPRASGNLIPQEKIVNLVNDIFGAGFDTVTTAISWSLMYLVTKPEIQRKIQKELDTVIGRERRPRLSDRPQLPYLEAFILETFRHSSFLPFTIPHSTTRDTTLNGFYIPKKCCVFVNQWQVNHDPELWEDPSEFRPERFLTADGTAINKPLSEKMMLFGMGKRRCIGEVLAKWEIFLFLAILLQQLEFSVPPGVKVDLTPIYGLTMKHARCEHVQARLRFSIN
Sequence of 3',5'-cyclic-AMP phosphodiesterase 4B (Homo sapiens) (Q07343 whole entry, looked up): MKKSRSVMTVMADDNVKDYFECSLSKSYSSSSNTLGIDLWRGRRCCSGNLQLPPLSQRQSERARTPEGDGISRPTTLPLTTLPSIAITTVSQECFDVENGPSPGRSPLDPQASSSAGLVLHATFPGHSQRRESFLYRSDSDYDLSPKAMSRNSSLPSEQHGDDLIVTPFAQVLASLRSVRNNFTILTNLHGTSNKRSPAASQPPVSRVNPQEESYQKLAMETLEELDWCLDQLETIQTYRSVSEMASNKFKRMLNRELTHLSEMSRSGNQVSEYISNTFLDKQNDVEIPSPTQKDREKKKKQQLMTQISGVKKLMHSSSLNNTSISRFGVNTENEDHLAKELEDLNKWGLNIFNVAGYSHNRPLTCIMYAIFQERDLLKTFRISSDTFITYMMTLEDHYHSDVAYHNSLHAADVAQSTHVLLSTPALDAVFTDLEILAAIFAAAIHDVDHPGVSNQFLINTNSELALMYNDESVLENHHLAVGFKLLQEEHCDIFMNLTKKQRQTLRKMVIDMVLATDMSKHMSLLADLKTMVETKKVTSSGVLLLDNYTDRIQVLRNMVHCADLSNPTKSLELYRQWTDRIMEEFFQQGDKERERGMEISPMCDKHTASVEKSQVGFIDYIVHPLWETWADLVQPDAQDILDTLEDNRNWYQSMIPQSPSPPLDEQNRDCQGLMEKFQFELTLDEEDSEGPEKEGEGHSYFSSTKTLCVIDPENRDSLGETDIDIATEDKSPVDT

As for `O=CN[C@@H](Cc1cnc[nH]1)C(=O)O`, the values for the Potency in test [1], in test [6] and in test [7] were more than 11.4 µM, more than 46 µM and more than 9.22 µM, respectively. Also, the activity change, negative = inhibition in test [2] was 4.13%; in [4] it was 2.87%. For the same compound, the Potency entry in [3], in [8] and in test [9] was “inactive” in each case. In [5], the activity, negative = inhibition is 0.427%.

For `O=C1C=C(Nc2nc(C(=O)O)cc(=O)[nH]2)c2ccccc2C1=O`, the Potency in [1] was more than 11.4 µM; in test [6], more than 46 µM; in test [7], more than 9.22 µM. Moreover, the activity change, negative = inhibition is -3.21% in test [2], -15.8% [at 2.29 µM] in [3] and 7.2% in test [4]. The activity, negative = inhibition in [5] was 1.38%. In addition, the Potency result in test [8] and in test [9] was “inactive” throughout.

Regarding `NCc1nnn(Cc2ccccc2)c1N`, the figures for the Potency in [1], in test [6] and in test [7] were more than 11.4 µM, more than 46 µM and more than 9.22 µM, respectively. For the same compound, the activity change, negative = inhibition in test [2] is 2.56%; in test [4] it was 19.4%. Further, the Potency entry in [3], in [8] and in test [9] was “inactive” each time. The activity, negative = inhibition in test [5] is -5.08%.

With `Cc1cc(C)c(O)c(Cc2cccc(Cc3cc(C)cc(C)c3O)c2O)c1`, the results for the Potency in test [1], in test [6] and in [7] were more than 11.4 µM, more than 46 µM and more than 9.22 µM, respectively. Further, the activity change, negative = inhibition in [2] was 0.471%; in test [3], -14.7% [at 2.29 µM]; in test [4] it was 11.9%. Further, the activity, negative = inhibition in test [5] was 2.38%. Further, the Potency entry in test [8] and in test [9] was “inactive” throughout.

As for `Nc1nc(SCC(=O)O)[nH]c(=O)c1N`, the Potency in test [1] is more than 11.4 µM; in test [6] it was more than 46 µM; in test [7], more than 9.22 µM. Further, the activity change, negative = inhibition was 4.37% in test [2] and 10.6% in test [4]. Moreover, the Potency entry in test [3], in test [8] and in [9] was “inactive” in each case. Besides, the activity, negative = inhibition in [5] was 4.74%.

As for `Nc1ccn([C@@H]2O[C@H](COC(=O)C34CC5CC(CC(C5)C3)C4)[C@@H](O)[C@@H]2O)c(=O)n1`, the values for the Potency in test [1], in [6] and in test [7] were more than 11.4 µM, more than 46 µM and more than 9.22 µM, respectively. Further, the figures for the activity change, negative = inhibition in test [2], in test [3] and in test [4] were 9.17%, -18.7% [at 2.29 µM] and 16.8%, respectively. In test [5], the activity, negative = inhibition was -0.882%. Besides, the Potency result in test [8] and in [9] was “inactive” throughout.

For the compound `O=C(O)/C(=C\c1ccc(O)cc1)c1cccc2ccccc12`, the values for the Potency in test [1], in [6] and in [7] were more than 11.4 µM, more than 46 µM and more than 9.22 µM, respectively. In addition, the activity change, negative = inhibition in test [2] is 1.02%; in test [4], 2.46%. In addition, the Potency entry in [3], in test [8] and in test [9] was “inactive” throughout. Moreover, the activity, negative = inhibition in test [5] is -8.2%.

As for `NC1=C2NC=N[C@@H]2N(C/C=C\c2ccccc2)C=N1`, the Potency in test [1] was more than 11.4 µM; in test [6] it was more than 46 µM; in test [7], more than 9.22 µM. For the same compound, the activity change, negative = inhibition in [2] was 1.36%; in [3], -12.4% [at 2.29 µM]; in test [4], 4.81%. The activity, negative = inhibition in test [5] is 13.2%. For the same compound, the Potency result in test [8] and in [9] was “inactive” in each case.

Regarding `O=C(O)CSc1nnc2c3ccccc3c3ccccc3c2n1`, the Potency in test [1] was more than 11.4 µM; in [3], 0.0794 µM (active); in [6] it was more than 46 µM; in [7], more than 9.22 µM. The activity change, negative = inhibition was -9.84% in [2] and 22.2% in test [4]. The activity, negative = inhibition in [5] is 10.3%. Besides, the Potency result in [8] and in test [9] was “inactive” each time.

Turning to `Cn1c(N)c(N=Nc2ccc(S(N)(=O)=O)cc2)c(=O)n(C)c1=O`, the Potency in [1] was more than 11.4 µM; in test [6] it was more than 46 µM; in test [7], more than 9.22 µM. Also, the activity change, negative = inhibition in test [2] was 12.7%; in test [3], -12.8% [at 2.29 µM]; in test [4], 16.4%. Also, in test [5], the activity, negative = inhibition was 24.3%. For the same compound, the Potency result in test [8] and in [9] was “inactive” each time.

With `N=C(N)c1ccc(-c2ccc(-c3ccc(C(=N)N)cc3)o2)cc1`, the values for the Potency in [1], in test [6] and in test [7] were more than 11.4 µM, more than 46 µM and more than 9.22 µM, respectively. For the same compound, the activity change, negative = inhibition in test [2] was 7.04%; in test [4], 7.72%. Besides, the Potency result in [3], in test [8] and in [9] was “inactive” each time. Further, the activity, negative = inhibition in test [5] is 10.3%.

In the case of `Cc1c(NC(=O)Nc2c(Cl)cccc2Cl)c(=O)n(-c2ccccc2)n1C`, the Potency is more than 11.4 µM in test [1], more than 46 µM in test [6] and more than 9.22 µM in [7]. The values for the activity change, negative = inhibition in test [2] and in [4] were 4.18% and -0.333%, respectively. The Potency entry in test [3], in test [8] and in test [9] was “inactive” each time. The activity, negative = inhibition in [5] was -1.35%.

Regarding `Nc1nc(-c2cc(-c3cccc4ccccc34)nc(N)n2)cc(-c2cccc3ccccc23)n1`, the Potency was more than 11.4 µM in test [1], more than 46 µM in test [6] and more than 9.22 µM in test [7]. The values for the activity change, negative = inhibition in test [2], in test [3] and in test [4] were -7.45%, -4.4% [at 2.29 µM] and 3.93%, respectively. Further, the activity, negative = inhibition in test [5] is -4.92%. Moreover, the Potency result in test [8] and in test [9] was “inactive” each time.

Turning to `CCOC(=O)[C@]1(CC(=O)O)CCCC1=O`, the Potency in [1] was more than 11.4 µM; in test [6] it was more than 46 µM; in [7], more than 9.22 µM. For the same compound, the activity change, negative = inhibition in test [2] is -0.0726%; in test [4] it was -7.19%. In addition, the Potency entry in [3], in test [8] and in test [9] was “inactive” throughout. Moreover, the activity, negative = inhibition in test [5] was -19.1%.

In the case of `CCn1c2ccccc2c2nnc(NCCCO)nc21`, the Potency was more than 11.4 µM in test [1], 1.58 µM (active) in test [3], more than 46 µM in test [6] and more than 9.22 µM in test [7]. Further, the activity change, negative = inhibition in [2] is 7.47%; in test [4] it was 10.3%. Further, the activity, negative = inhibition in [5] is 1%. In addition, the Potency entry in [8] and in test [9] was “inactive” each time.

Values taken from PubChem BioAssay (NCATS).
